Measurements: the supplement of paper PMC6522484
± gives the standard deviation of the averaged measurements.

Assays:
DLD1 [1] = assay: cell viability (CellTiter-Glo) relative to plate median (fraction of plate median); higher = more viable cells; settings: 5 µM; treatment time 24 h; reporter: 7TFP
Summary of the method: (§1)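 Two independent replicates were averaged for each reported value. Library compounds were applied at a final 5 µM for 24 h to colorectal cancer cell lines stably expressing lentiviral TCF/Wnt firefly luciferase reporters. Firefly luciferase or CellTiterGlo luminescence from each well was normalised to the plate median.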

HCT116 = assay: as above; settings: 5 µM; treatment time 24 h; reporter: TCF4/Wnt
Summary of the method: as §1

SW480 [2] = assay: as above; settings: 5 µM; treatment time 24 h; reporter: 7TFP
Summary of the method: as §1

DLD1 [3] = assay: TCF/Wnt firefly luciferase reporter signal relative to plate median (fraction of plate median); higher = higher Wnt reporter signal; settings: 5 µM; treatment time 24 h; reporter: 7TFP
Summary of the method: as §1

SW480 [4] = assay: as above; settings: 5 µM; treatment time 24 h; reporter: 7TFP
Summary of the method: as §1

SMILES	cell viability (DLD1 [1])	cell viability (HCT116)	cell viability (SW480 [2])	TCF/Wnt firefly luciferase reporter signal (DLD1 [3])	TCF/Wnt firefly luciferase reporter signal (SW480 [4])
COc1cc(OC)c2c(OC)c(-c3ccc4c(c3)OCO4)c(=O)oc2c1	1.04	1.08 ± 0.05	1.01 ± 0.061	0.804 ± 0.36	0.867 ± 0.34
CC(=O)Nc1ccc(S(=O)(=O)Nc2ccc([N+](=O)[O-])cc2)cc1	0.868 ± 0.03	0.933 ± 0.12	1.02 ± 0.028	1.1 ± 0.071	1.08 ± 0.042
O=C(O)c1cc(O)c(O)c(O)c1	0.906 ± 0.059	0.955 ± 0.093	1 ± 0.08	1.11 ± 0.17	1.03 ± 0.17
O=c1occ(C(O)CO)c2cccc(O)c12 (stereo not given) [Oospoglycol]	0.886 ± 0.079	0.9515 ± 0.0035	0.976 ± 0.09	1.1 ± 0.11	1.01 ± 0.15
CC(C)(C)CC(C)(C)c1ccc(O)c(Cc2ccc(Cl)cc2Cl)c1	0.987 ± 0.075	1.05 ± 0.05	1.03 ± 0.014	0.86 ± 0.012	0.891 ± 0.11
CC(C)(C(=O)O)c1ccc(C(O)CCCN2CCC(C(O)(c3ccccc3)c3ccccc3)CC2)cc1 (stereo not given)	1.05 ± 0.078	0.899 ± 0.049	1.055 ± 0.0071	1.05 ± 0.028	1.13
CC1(C)O[C@@H]2C[C@H]3[C@@H]4C[C@H](F)C5=CC(=O)C=C[C@]5(C)[C@@]4(F)[C@@H](O)C[C@]3(C)[C@]2(C(=O)CO)O1	0.955 ± 0.11	1 ± 0.093	0.975 ± 0.05	0.974 ± 0.032	0.944 ± 0.038
O=C(Nc1ccc(C(=O)O)c(O)c1)c1ccccc1	1.065 ± 0.0071	0.924 ± 0.011	1.01 ± 0.032	0.83 ± 0.016	1.07 ± 0.05
COc1cc(/C=C/C(=O)N2CCC=CC2=O)cc(OC)c1OC	0.939 ± 0.037	0.717 ± 0.099	1.11 ± 0.042	0.704 ± 0.14	0.773 ± 0.095
COC1(C)CCC2OC2(C)CCC2C1CC2(C)C (stereo not given)	1.1 ± 0.099	0.97 ± 0.02	1.08 ± 0.042	0.934 ± 0.063	1.02 ± 0.044
CC(C)NCC(O)COc1ccc(CC(N)=O)cc1 (stereo not given)	1.07 ± 0.057	0.932 ± 0.016	1.02 ± 0.066	0.971 ± 0.055	1.07 ± 0.064
N[C@@H](CCC(=O)N[C@@H](CS)C(=O)NCC(=O)O)C(=O)O	1.03 ± 0.042	1.06 ± 0.11	1.02	1.03	1.13 ± 0.13
COc1ccc2ccc(=O)oc2c1CC=C(C)C	1.04 ± 0.13	1.01 ± 0.026	0.985 ± 0.036	1.01 ± 0.033	0.99 ± 0.071
COc1ccc([C@H]2Oc3cc(OC)cc(OC)c3C[C@H]2O)cc1	1 ± 0.029	0.941 ± 0.098	0.9645 ± 0.005	0.923 ± 0.046	1.03 ± 0.052
CC(=O)N[C@@H](Cc1c[nH]c2ccccc12)C(N)=O	1.07 ± 0.11	0.831 ± 0.1	1.07 ± 0.028	1.04 ± 0.18	0.891 ± 0.061
CCCc1cc(=O)[nH]c(=S)[nH]1	0.959 ± 0.033	1.065 ± 0.0071	0.998 ± 0.031	0.98 ± 0.057	1.02 ± 0.028
O=C(O)/C=C/c1ccccc1	1.09 ± 0.17	1.08 ± 0.092	1.09 ± 0.035	0.928 ± 0.086	1.05 ± 0.035
CC(=O)OCC[N+](C)(C)C	0.987 ± 0.15	0.998 ± 0.059	0.982 ± 0.014	1.01 ± 0.023	0.992 ± 0.012
Cc1cc(-c2ncc(CC(=O)Nc3ccc(-c4cnccn4)cn3)cc2C)ccn1	0.974 ± 0.052	0.975 ± 0.032	0.914 ± 0.0028	0.921 ± 0.042	0.847 ± 0.21
C=C1C(=O)O[C@@H]2C[C@@]3(C)CCC[C@H](C)C3=C[C@H]12	1.01 ± 0.02	0.875 ± 0.027	0.96 ± 0.0057	0.985 ± 0.0057	1.03 ± 0.067
CC(=O)NS(=O)(=O)c1ccc(NC(=O)c2ccccc2C(=O)O)cc1	0.946 ± 0.047	0.905 ± 0.13	0.93 ± 0.035	1.04 ± 0.057	1.1 ± 0.042
NC(C(=O)O)C(O)C(=O)O (stereo not drawn) [d,l-threo-3-HYDROXYASPARTIC ACID]	0.923 ± 0.036	1.09 ± 0.11	0.949 ± 0.044	1.14 ± 0.27	1.15 ± 0.064
COc1ccc([C@@H](C)C(=O)c2ccc(O)cc2O)cc1	1.04 ± 0.098	1.09 ± 0.071	1.025 ± 0.0071	1.02 ± 0.071	1.07 ± 0.1
CC(C)CC(NC(=O)OCC1c2ccccc2-c2ccccc21)C(=O)O (stereo in doubt)	1.06 ± 0.057	0.996 ± 0.035	1.01 ± 0.021	0.979 ± 0.027	1.02 ± 0.029
CC(=O)Oc1cc2c(c(C)c1OC(C)=O)CC=C1[C@@]2(C)CC[C@@]2(C)C3C[C@](C)(C(=O)O)CC[C@]3(C)CC[C@]12C (stereo not given in full)	0.903 ± 0.12	0.958 ± 0.16	0.953 ± 0.081	0.869 ± 0.064	0.898 ± 0.12
CN1CCC(=C2c3ccccc3Sc3ccccc32)CC1	1.004 ± 0.0092	0.913 ± 0.032	1.03 ± 0.059	0.874 ± 0.026	0.944 ± 0.071
CNC(=C[N+](=O)[O-])NCCSCc1ccc(CN(C)C)o1	0.892 ± 0.018	0.983 ± 0.024	0.974 ± 0.011	0.998 ± 0.017	0.953 ± 0.016
CCOc1ccc2c(c1)C(C)=CC(C)(C)N2	1 ± 0.071	0.91 ± 0.09	1.01 ± 0.035	0.775 ± 0.12	0.899 ± 0.056
